What all share (assay): qHTS profiling for inhibitors of Plasmodium falciparum proliferation (AID 504749); further: nearly all actives have a fitted effect of over 60% in size
What all share (conditions): P. falciparum in erythrocytes, SYBR Green DNA, 72 h; series mostly up to 28.7 µM
(In general: Quantitative high-throughput screening tests each substance at several concentrations.)

For one experiment, the system named is CP192. In short, it runs like this:
(§1)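 SYBR Green fluorescence (ex 485 nm, em 535 nm) reports parasite DNA after 72 h compound exposure of infected red cells at 0.3% parasitemia, 2.5% hematocrit; signal normalized to 0.29 uM artemisinin and vehicle wells.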

The subject of a further experiment is CP194. A digest of the protocol:
as §1

In the next experiment the test system is CP201. A digest of the protocol:
as §1

The subject of the next experiment is CP203. A digest of the protocol: as §1
A further experiment deals with CP211. A digest of the protocol: as §1
In another experiment the test system is CP215. A digest of the protocol:
as §1

A further experiment relates to CP217. In short, it runs like this: as §1
A further experiment deals with CP237. A digest of the protocol: as §1
A further experiment has as its system CP238. In short, it runs like this: as §1
The test system of another experiment is CP247. In short, it runs like this:
as §1

A further experiment relates to CP250. In short, it runs like this: as §1
The next experiment concerns CP252. A digest of the protocol:
as §1

The next experiment deals with CP256. In short, it runs like this: as §1
The next experiment concerns CP260. A digest of the protocol: as §1
A further experiment deals with CP262. In short, it runs like this:
as §1

For another experiment, the system named is CP268. In short, it runs like this:
as §1

Another experiment deals with CP269. In short, it runs like this:
as §1

For another experiment, the system named is CP286. A digest of the protocol: as §1
The test system of the next experiment is CP265. A digest of the protocol: as §1
Another experiment relates to CP266. A digest of the protocol: as §1

Inconclusive results are not listed. Calls of active or inactive are those of the source. The call rests on the fitted dose curve; in most records, active means well fitted inhibition curve with a large enough effect; inconclusive means small, poorly fitted or top-dose-only effect; inactive means flat fitted curve, though single readings scatter.
Potency means the concentration at half of the fitted maximal effect.

Turning to `OC(O)C(Cl)(Cl)Cl`, the Potency entry with CP192, in the experiment with CP194, in the experiment with CP201, with CP203, with CP211 and in the experiment with CP215 was “inactive” throughout. Moreover, the Potency entry in the experiment on CP217, in the experiment on CP237, with CP238, in the experiment on CP247, in the experiment with CP250 and in the experiment on CP252 was “inactive” in each case. The Potency result with CP256, in the experiment on CP260, with CP262, in the experiment on CP268, in the experiment on CP269 and in the experiment with CP286 was “inactive” each time.
As to `CCN(CC)C(C)C(=O)c1ccccc1` (stereo not drawn), the Potency result with CP192, in the experiment on CP194, with CP201, in the experiment with CP211, with CP215 and with CP217 was “inactive” each time. Also, the Potency result with CP237, in the experiment with CP238, in the experiment on CP247, in the experiment on CP250, in the experiment with CP252 and in the experiment on CP256 was “inactive” in each case. Further, the Potency result with CP260, in the experiment on CP262, in the experiment with CP265, in the experiment on CP266, in the experiment with CP268 and in the experiment on CP269 was “inactive” throughout. Also, in the experiment on CP286, the Potency entry is “inactive”.
For the molecule `CC(C)NCC(O)c1ccc(N)c(C#N)c1` (stereo not drawn), the Potency result with CP192, with CP194, in the experiment on CP201, in the experiment with CP211, with CP215 and in the experiment with CP217 was “inactive” in each case. Moreover, the Potency entry with CP237, in the experiment on CP238, with CP247, in the experiment with CP250, in the experiment on CP252 and in the experiment with CP256 was “inactive” in each case. Moreover, the Potency entry with CP260, in the experiment with CP262, in the experiment with CP265, in the experiment on CP266, with CP268 and with CP269 was “inactive” throughout. For the same molecule, the Potency entry with CP286 was “inactive”.
On to `CCN(Cc1ccc(Cl)nc1)/C(=C/[N+](=O)[O-])NC`, for which the Potency result with CP192, in the experiment on CP194, in the experiment with CP201, in the experiment on CP211, in the experiment with CP215 and in the experiment on CP217 was “inactive” in each case. For the same molecule, the Potency result with CP237, in the experiment on CP238, with CP247, in the experiment on CP250, with CP252 and with CP256 was “inactive” throughout. Moreover, the Potency entry with CP260, with CP262, in the experiment on CP265, in the experiment on CP266, in the experiment on CP268 and in the experiment with CP269 was “inactive” each time. Also, the Potency result with CP286 was “inactive”.
In the case of `COCC(=O)N(c1c(C)cccc1C)C(C)C(=O)OC` (stereo not drawn), the Potency result in the experiment with CP192, with CP194, with CP201, in the experiment on CP203, in the experiment on CP211 and with CP215 was “inactive” each time. The Potency result with CP237, in the experiment on CP256, in the experiment on CP260, with CP262, with CP266 and in the experiment on CP268 was “inactive” in each case. Also, the Potency result in the experiment with CP269 and with CP286 was “inactive” in each case.
With `Oc1c(Br)cc(Br)cc1Br`, the Potency result with CP192, with CP194, with CP201, with CP211, with CP215 and in the experiment with CP217 was “inactive” each time. The Potency result in the experiment with CP237, in the experiment with CP238, in the experiment with CP247, in the experiment on CP250, with CP252 and in the experiment with CP256 was “inactive” throughout. Besides, the Potency entry with CP260, with CP262, with CP265, in the experiment on CP266, with CP268 and in the experiment on CP269 was “inactive” throughout. The Potency entry in the experiment on CP286 was “inactive”.
On to `COP(=O)(OC)OC=C(Cl)Cl`, for which the Potency entry with CP192, with CP194, with CP201, with CP211, with CP215 and with CP217 was “inactive” each time. Besides, the Potency entry in the experiment on CP237, in the experiment on CP238, with CP247, in the experiment on CP250, with CP252 and in the experiment on CP256 was “inactive” in each case. Also, the Potency result with CP260, in the experiment on CP262, with CP265, in the experiment with CP266, with CP268 and in the experiment with CP269 was “inactive” each time. Moreover, the Potency entry in the experiment on CP286 is “inactive”.
As to `COc1ccc(C(=O)N2CCCC2=O)cc1`, the Potency entry with CP192, in the experiment on CP194, in the experiment with CP201, with CP211, in the experiment on CP215 and with CP217 was “inactive” each time. Besides, the Potency entry in the experiment on CP237, with CP238, with CP247, in the experiment with CP250, with CP252 and in the experiment with CP256 was “inactive” throughout. The Potency result in the experiment with CP260, in the experiment on CP262, in the experiment on CP265, with CP266, in the experiment with CP268 and in the experiment with CP269 was “inactive” throughout. In the experiment with CP286, the Potency entry was “inactive”.
For the molecule `CN(C)C(=S)SSC(=S)N(C)C`, the Potency in the experiment on CP192 was 3.79 µM (active); with CP194 it was 3.38 µM (active); in the experiment with CP201, 4.26 µM (active); with CP211, 2.69 µM (active); with CP215, 5.36 µM (active); in the experiment with CP217 it was 3.98 µM (active). The Potency is 1.58 µM (active) in the experiment on CP237; 3.55 µM (active) with CP238; 2.82 µM (active) with CP247; 3.16 µM (active) in the experiment on CP250; 3.98 µM (active) with CP252; 3.55 µM (active) in the experiment on CP256. Moreover, the Potency in the experiment on CP260 was 0.891 µM (active); with CP262, 2.13 µM (active); in the experiment with CP265 it was 3.98 µM (active); in the experiment with CP266, 4.78 µM (active); in the experiment with CP268 it was 3.01 µM (active); with CP269 it was 2.13 µM (active). Further, the Potency with CP286 is 1.26 µM (active).
With `C[C@H]1C(=O)O[C@@H]2CCN3CC=C(COC(=O)[C@](C)(O)[C@]1(C)O)[C@H]23`, the Potency entry in the experiment with CP192, in the experiment with CP194, in the experiment on CP201, with CP203, in the experiment with CP211 and in the experiment with CP215 was “inactive” in each case. Also, the Potency entry with CP217, with CP237, with CP238, in the experiment with CP247, in the experiment on CP250 and in the experiment on CP252 was “inactive” in each case. Further, the Potency result with CP256, in the experiment with CP260, with CP262, in the experiment with CP265, in the experiment on CP266 and in the experiment on CP268 was “inactive” each time. The Potency entry in the experiment with CP269 and in the experiment on CP286 was “inactive” in each case.
For the molecule `NCc1cccnc1`, the Potency result with CP192, in the experiment on CP194, with CP201, in the experiment on CP211, in the experiment on CP215 and in the experiment on CP217 was “inactive” throughout. In addition, the Potency entry in the experiment on CP237, with CP238, in the experiment with CP247, in the experiment on CP250, in the experiment with CP252 and in the experiment with CP256 was “inactive” throughout. Further, the Potency result in the experiment on CP260, with CP262, in the experiment with CP265, in the experiment on CP266, in the experiment on CP268 and in the experiment on CP269 was “inactive” throughout. The Potency entry in the experiment with CP286 was “inactive”.
With `CCOC(=O)NC(O)C(Cl)(Cl)Cl` (stereo not drawn), the Potency entry with CP192, in the experiment on CP194, with CP201, in the experiment with CP203, in the experiment on CP211 and in the experiment on CP215 was “inactive” throughout. Also, the Potency entry in the experiment on CP217, in the experiment on CP237, with CP238, in the experiment with CP247, in the experiment with CP250 and with CP252 was “inactive” in each case. The Potency entry in the experiment on CP256, with CP260, with CP262, with CP265, in the experiment on CP266 and with CP268 was “inactive” in each case. The Potency result in the experiment with CP269 and in the experiment with CP286 was “inactive” in each case.
Regarding `O=C(O)c1nn(Cc2ccc(Cl)cc2Cl)c2ccccc12`, the Potency result in the experiment with CP192, with CP194, in the experiment on CP201, in the experiment with CP211, in the experiment with CP215 and in the experiment with CP217 was “inactive” in each case. The Potency entry in the experiment with CP237, in the experiment with CP238, in the experiment with CP247, in the experiment with CP250, in the experiment with CP252 and in the experiment on CP256 was “inactive” each time. Also, the Potency result with CP260, with CP262, with CP265, in the experiment on CP266, in the experiment on CP268 and in the experiment with CP269 was “inactive” throughout. The Potency result in the experiment on CP286 is “inactive”.

Values taken from PubChem BioAssay (NCATS).
